# Values joined by “and” are separate entries in the source; they are usually repeats but may differ in a detail not shown here. Equal entries are not always repeated.
# Columns and labels:
# Format in all cases: functional
# [1] = target: Solute carrier family 2, facilitated glucose transporter member 1 (Homo sapiens) (UniProt P11166); assay: ST_JUDE_LEISH: Cytotoxicity at 2uM final concentration against transgenic Leishmania Mexicana promastigotes LmGLUT1 that are glucose transport deficient and complemented with the human glucose transporter GLUT1. Activity is measured by DNA content using SYBR green in vitro
# Chain of Solute carrier family 2, facilitated glucose transporter member 1 (Homo sapiens) (P11166 whole entry): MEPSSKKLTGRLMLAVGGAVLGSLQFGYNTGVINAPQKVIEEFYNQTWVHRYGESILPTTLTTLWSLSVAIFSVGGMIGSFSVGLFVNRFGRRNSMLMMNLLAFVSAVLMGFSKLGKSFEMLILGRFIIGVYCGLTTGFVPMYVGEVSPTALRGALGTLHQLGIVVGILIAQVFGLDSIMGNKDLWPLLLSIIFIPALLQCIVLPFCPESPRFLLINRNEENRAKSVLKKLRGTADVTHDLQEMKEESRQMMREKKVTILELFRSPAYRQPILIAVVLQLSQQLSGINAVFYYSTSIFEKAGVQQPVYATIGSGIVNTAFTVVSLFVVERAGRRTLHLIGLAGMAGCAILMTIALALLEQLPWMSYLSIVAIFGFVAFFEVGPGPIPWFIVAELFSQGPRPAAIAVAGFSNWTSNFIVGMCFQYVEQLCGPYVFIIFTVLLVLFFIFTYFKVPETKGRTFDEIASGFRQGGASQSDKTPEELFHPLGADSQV
# [2] = target: Hexose transporter 1 (Plasmodium falciparum) (UniProt O97467); assay: ST_JUDE_LEISH: Cytotoxicity at 2uM final concentration against transgenic Leishmania Mexicana promastigotes LmPfHT that are glucose transport deficient and complemented with the Plasmodium falciparum hexose transporter. Activity is measured by DNA content using SYBR green in vitro
# [3] = target: Glucose transporter (Leishmania mexicana) (UniProt O61059); assay: ST_JUDE_LEISH: Cytotoxicity at 2uM final concentration against transgenic Leishmania Mexicana promastigotes LmGT2 that are glucose transport deficient and complemented with the L. Mexicana glucose transporter 2. Activity is measured by DNA content using SYBR green in vitro
Compound,inhibition [1],inhibition [2],inhibition [3]
CCN1CCC(N2CCC(n3c(C)nc4cc(C(F)(F)F)ccc43)CC2)CC1,3.01%,3.12%,4.4%
CCC1(C)CC(CCNCc2ccccc2O)(c2ccc(C)cc2)CCO1 (stereo not given),-0.22%,-2.9%,-0.15%
Cc1cccc(C(=O)Nc2ccnc(N(C)C3CCN(Cc4cccc(O)c4)CC3)c2)c1,3.06%,1.84%,3.85%
Cc1cc(C2CCCCN2C)ccc1-c1ccc(C(=O)N2CCc3cc4c(cc32)C2(CCN(C)CC2)CO4)cc1 (stereo not given),3.41%,0.31%,1.11%
CC(C)c1ccc(C=CC(=O)NC2CCC(CN3CCC(c4c[nH]c5ccccc45)CC3)CC2)cc1 (stereo not given),2.2%,1.4%,2.47%
CC[C@H]1CN2CCc3cc(OC)c(OC)cc3[C@@H]2C[C@@H]1C[C@H]1NCCc2c1cc(OC)c(O)c2I,93.9%,96.6%,90%
N[C@@H](CCN1CCC(c2cccc(O)c2)CC1)Cc1ccc(F)c(F)c1,3.74%,2.04%,0.73%
CC(=O)Nc1ccc(OCCN(CC(C)(C)C)c2ccc(C#N)c(C(F)(F)F)c2)c(Cl)c1,4.2%,5.82%,3.22%
c1ccc(C(OCCC2CCN(Cc3cccc4cccnc34)CC2)c2ccccc2)cc1,9.36%,8.53%,5.64%
Cc1c(C(=O)N[C@@H](C)c2ccccc2)c2cc(O)c(Br)cc2n1C1CCCCC1,2.84%,2.43%,3.33%
CC[C@H]1CN2CC[C@H]1C[C@@H]2[C@@H](O)c1cc(Cl)nc2ccc(OC)cc12,11%,8.14%,8.37%
COc1ccc(C(=O)C2CC2CN2CC=C(c3c[nH]c4ccc(OC)nc34)CC2)cc1 (stereo not given),1.91%,-1.74%,2.37%
Cc1cccc(C(=O)Nc2ccnc(N(C)C3CCN(CC(C)C)CC3)c2)c1,-0.27%,0.85%,0%
O=C(/C=C/c1cccc(F)c1)NC1CCC(CN2CCC(c3c[nH]c4ccccc34)CC2)CC1 (stereo not given),2.52% and 1.33%,-0.05% and 2.1%,-1.71% and 2.77%
CC(C)/C(=C(/F)CN1C(=O)C(NC(=O)c2cc3ccccc3[nH]2)C(=O)N(c2ccccc2)c2ccccc21)c1ccccc1 (stereo not given),-0.35%,-0.22%,-1.01%
CC[C@H]1CN2CC[C@@H]1C[C@H]2[C@H](O)c1cc(N2CCOCC2)nc2ccc(OC)cc12,-1.11%,-1.44%,-2.42%
O=C(Nc1ccccc1OC(F)(F)F)NC1CCC(CN2CCC(c3c[nH]c4ccccc34)CC2)CC1 (stereo not given),2.64% and 17.3%,3.83% and 26.1%,0.62% and 10.3%
O=C(NC1CCC(CN2CCC(c3c[nH]c4ccccc34)CC2)CC1)c1csc(-c2cccc(Cl)c2Cl)n1 (stereo not given),5.32%,4.16%,2.71%
O=C(NC1CCC(CN2CCC(c3c[nH]c4ccccc34)CC2)CC1)c1cc(-c2ccccc2Cl)oc1C(F)(F)F (stereo not given),0.8%,1.05%,0.55%
O=C(/C=C/c1ccc(Cl)c(Cl)c1)NC1CCC(N2CCC(c3c[nH]c4ccccc34)CC2)CC1 (stereo not given),26%,6.98%,4.41%
CC(=O)Nc1ccc(CN2CCC(N(C)c3cc(NC(=O)c4ccc(F)cc4)ccn3)CC2)cc1,1.04%,2.13%,2.53%
O=c1c2ccccc2nc(/C=C/c2ccc([N+](=O)[O-])cc2)n1-c1ccccn1,10.9%,11%,6.71%
Cc1ccccc1CNCC(O)c1cccc(C(F)(F)F)c1 (stereo not given),1.72%,2.2%,-1.33%
C#CCN1CCC2=C(C1)c1c(O)cc(C(C)CCCc3ccc(F)cc3)cc1OC2(C)C (stereo not given),1.13%,0.61%,0.09%
Oc1ccccc1CNCC(O)c1cc(C(F)(F)F)cc(C(F)(F)F)c1 (stereo not given),6.65%,5.51%,4.91%
Fc1ccc2[nH]cc(CCN3CCC(CNCc4ccccc4)CC3)c2c1,6.4%,5.46%,1.2%
CCC1=C[C@@H]2CN(C1)Cc1c([nH]c3ccccc13)[C@@](C(=O)OC)(c1cc3c(cc1OC)N(C)[C@H]1[C@@](O)(C(=O)OC)[C@H](O)[C@]4(CC)C=CCN5CC[C@]31[C@@H]54)C2,2.2%,4.15%,2.69%
O=C(/C=C/c1cc(F)cc(C(F)(F)F)c1)N1CCC(CN2CCC(c3c[nH]c4ccccc34)CC2)CC1,0.47%,1.39%,2.96%
CC[C@H]1CN2CC[C@@H]1C[C@H]2[C@H](O)c1cc(-c2c(C)noc2C)nc2ccc(OC)cc12,3.43%,4.92%,6.01%
O=C(/C=C/c1ccc(Cl)c(Cl)c1)N1CCC(CN2CCC(c3c[nH]c4cc(C(F)(F)F)ccc34)CC2)CC1,2.28%,3.35%,-0.87%

# From ChEMBL document CHEMBL3433997, “St. Jude Leishmania screening dataset” (2016)
